Source: PubChem BioAssay (NCI)
Compounds without any hit were thinned out: in the full panel of roughly 83,000, 20% have a hit.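 Each cell line was grown in a 96-well plate and treated with one concentration of compound for 48 hours. Values below 10 were considered active.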 Values without a mark were called inactive. Active and inactive are the calls of the source.

Key:
Assay in all cases: NCI-60 one-dose screen, 48 h (100 = growth as untreated, 0 = no growth, -100 = all killed)
Conditions in all cases: 10 µM unless noted
[1] = system: HT29 colon
[2] = system: SNB-75 CNS
[3] = system: SNB-19 CNS
[4] = system: U251 CNS
[5] = system: PC-3 prostate
[6] = system: SK-MEL-5 melanoma
[7] = system: UACC-62 melanoma
[8] = system: LOX IMVI melanoma
[9] = system: SK-MEL-28 melanoma
[10] = system: SK-MEL-2 melanoma
[11] = system: EKVX NSCLC
[12] = system: SN12C renal
[13] = system: UO-31 renal
[14] = system: TK-10 renal
[15] = system: ACHN renal
[16] = system: CAKI-1 renal
[17] = system: CCRF-CEM leukemia
[18] = system: MOLT-4 leukemia
[19] = system: A498 renal

SMILES | growth [1] | growth [2] | growth [3] | growth [4] | growth [5] | growth [6] | growth [7] | growth [8] | growth [9] | growth [10] | growth [11] | growth [12] | growth [13] | growth [14] | growth [15] | growth [16] | growth [17] | growth [18] | growth [19]
O=c1[nH]c(=S)c2c(n1CCCO)CCC2 | 104% | 88% | 102% | 101% | 103% | 101% | 97.2% | 96.5% | 111% | 99.8% | 91.2% | 99.7% | 89.9% | 102% | 103% | 93.2% | 103% | 104% | 
COc1ccc(C2OCC(C)(C)CO2)cc1OC | 109% | 102% | 112% | 94.8% | 95% | 96.5% | 99.9% | 95.2% | 121% | 106% |  | 98.5% | 89.8% | 109% | 107% |  | 94.3% | 100% | 115%
COc1cc(/C=C/C(=O)C(=Cc2ccc(F)c(F)c2)C(=O)/C=C/c2ccc(O)c(OC)c2)ccc1O | -31.4% (active) | 38.3% | 63.1% | 18.8% | 30.7% | 40.9% | 32.3% | -82.5% (active) | 36% | 6.91% (active) | 72.1% | 31.2% | 53.2% | 35.5% | 27.3% | 95.6% | 9.98% (active) |  | 116%
COc1ccc(/C=C(\C#N)c2cc3ccccc3n2C)cc1 | 9.49% (active) | 1.11% (active) | 32.8% | 15.9% | 38.8% | 23.2% | 38.3% | 39.4% | 62.1% | 67% | 39.1% | 44.7% | 48.5% |  | 45.5% | 33.5% | 18.3% | 17.4% | -12.9% (active)
COC(=O)[C@@]12CC[C@@H](C)[C@]3(C[C@@H](c4ccoc4)OC3=O)[C@H]1CC[C@@H]1O[C@@]12C | 107% | 86% | 102% | 105% | 95.2% | 98.9% | 95.1% | 99.3% | 103% | 96.9% | 94.8% | 98.8% | 78.9% | 103% | 105% | 94.4% | 107% | 110% | 
COc1cc(C(=O)/C=C/c2c(-c3cccs3)nc3sccn23)cc(OC)c1OC | -13.8% (active) | -27.7% (active) | 14.4% | 0.929% (active) | 7.06% (active) | -37.9% (active) | -56.4% (active) | -68.5% (active) | 16.5% | -3.21% (active) | 3.45% (active) | 4.03% (active) | 10.2% | 3.46% (active) | 12.4% | -29% (active) | 10.8% | -1.21% (active) | -26.3% (active)
CN([N-]C(=O)CC(=O)[N-]N(C)C(=S)c1ccccc1)C(=S)c1ccccc1.[Cu+2] | -77.8% (active) | -96.8% (active) | -96.1% (active) | -99% (active) | -53% (active) | -94.6% (active) | -92.4% (active) | -93.1% (active) | -94.7% (active) | -90.2% (active) |  | -97.9% (active) |  | -99.1% (active) | -50.6% (active) | -94.7% (active) | -19.7% (active) | -36.2% (active) | -93.9% (active)
CN(C)c1ccc(/C=C(\C#N)c2cc3ccccc3n2C)cc1 | 10.3% | 20.8% | 31% | 19.4% | 34.4% | 19.3% | 38.5% | 31.5% | 67.2% | 54.7% | 41.6% | 38.7% | 51.7% |  | 38.9% | 30.7% | 19.1% | 21.6% | -9.38% (active)
Cc1nc2cc(Nc3nc(N4CCOCC4)nc(N4CCN(C)CC4)n3)ccc2n1Cc1ccccc1 | 109% | 71.2% | 106% |  | 96.7% | 97.5% | 102% | 97.2% | 106% | 106% |  | 101% | 81.7% | 106% | 96.6% | 93.3% | 96.2% |  | 92.4%
CS(=O)(=O)Nc1cccc(C(=O)NCc2ccc(N3CCOCC3)cc2)c1 | 95% | 68.2% | 108% | 107% | 104% | 98.9% | 113% | 99.8% | 107% | 96.7% |  | 107% | 93% | 93.3% | 115% | 101% | 99.8% | 93.2% | 94%
Cc1cc(=O)oc2c1ccc1oc(C(=O)c3ccccc3)c(C)c12 | 51.8% | 103% | 103% | 83.9% | 86.4% | 84.3% | 80.8% | 80.5% | 105% | 104% |  | 71% | 100% | 113% | 76.9% | 77.1% | 69.1% |  | 82.8%
COc1ncc(F)c(OC)n1 | 104% | 89.1% | 111% |  | 92.2% | 97.5% | 106% | 102% | 107% | 109% |  | 100% | 86.9% | 108% | 100% | 94.5% | 100% | 94.7% | 110%
